aSyn UTR act: Activators working through SNCA 5'UTR binding (MLPCN) | alpha-synuclein 5'UTR reporter, activators screen | activity score, % (tested at 7.5 µM), hits read low | 300,000 compounds, 7.1% hits | AID 1814; in the data active means activity score below about -60%
Starred values were filed as active, the others as inactive. Not all results are given here.

`COc1ccc(C(=O)Nc2cc3c(oc2=O)CCCC3=O)cc1` gave aSyn UTR act -69*.
For O=C(NC1CCCCC1)c1cc(-c2ccccc2O)on1 the results were aSyn UTR act -145*.
`CCc1cccc(NC(=O)c2ccc3c(=O)n4c(nc3c2)CCCCC4)c1` gave aSyn UTR act -127*.
CN(C)c1ccc(C(=O)OCc2ccccc2)cc1 was read as aSyn UTR act -74*.
Screening COc1ccc(Nc2nc(C)c3ccccc3n2)cc1 returned aSyn UTR act -111*.
Nc1ccc(Cc2nc3c(ccc4ccccc43)[nH]2)cc1 was read as aSyn UTR act -171*.
Screening Cc1cc(/C=N/Nc2ncnc(N)c2[N+](=O)[O-])c(C)n1-c1ccccc1 returned aSyn UTR act 95.
Screening Cc1ccc(C)c(Cn2nnc(C(=O)Nc3ccc4c(c3)OCCO4)c2N)c1 returned aSyn UTR act -106*.
O=c1/c(=C\c2ccc3c(c2)OCO3)sc2n1CCCN=2 was read as aSyn UTR act -83*.
For CC#CC(=O)N1CCC(n2nccc2NC(=O)c2ccc3c(c2)OCO3)CC1 the results were aSyn UTR act -83*.
`O=C(NCCc1ccccc1)c1n[nH]c2ccccc12` gave aSyn UTR act -144*.
Cc1cc(C)c(C(=O)CN2C(=O)NC3(CCCCC3)C2=O)cc1C was read as aSyn UTR act -73*.
`COC(=O)c1ccc(N=NN2CCOCC2)cc1` gave aSyn UTR act -147*.
`Brc1ccccc1OCCOc1cccc2cccnc12` gave aSyn UTR act -72*.
For CCCNc1nc(-c2ccccc2)c(C(=O)OCC)cc1C#N the results were aSyn UTR act 94.
Cc1ccc2nc(N(CCN(C)C)C(=O)c3ccc4c(c3)OCCO4)sc2c1 was read as aSyn UTR act -110*.
`COCCCNCCCCOc1ccc(OCc2ccccc2)cc1` gave aSyn UTR act -69*.
For COCC1CCCN(C(=O)c2ccc3nc(Cc4cccc(Cl)c4)oc3c2)C1 (stereo not drawn) the results were aSyn UTR act -77*.
`Cc1ccc(-c2nc3ccccc3s2)cc1NC(=S)NC(=O)c1ccccc1` gave aSyn UTR act -116*.
COCCNC(=O)/C(C#N)=C/c1cc(C)n(C2CCCCC2)c1C was read as aSyn UTR act -101*.
O=C(Nc1ccc2c(c1)C(=O)OC2)c1ccc(F)cc1F was read as aSyn UTR act -63*.
COc1ccc(CNc2nc3ccccc3s2)cc1OC was read as aSyn UTR act -141*.
N#Cc1c(NC(=O)c2ccc([N+](=O)[O-])o2)sc2c1CCC2 was read as aSyn UTR act -107*.
COc1ccc(NCc2nnc(SCC(=O)Nc3cc(C)cc(C)c3)o2)cc1 was read as aSyn UTR act -65*.
Screening Cc1ccnc(Nc2nc(-c3ccc(O)cc3)cs2)c1 returned aSyn UTR act -232*.
Screening N/C(=N\OC(=O)c1ccc2c(c1)OCO2)c1cccnc1 returned aSyn UTR act -139*.
CNC(=O)c1ccsc1NC(=O)c1ccc2c(c1)CCCC2 was read as aSyn UTR act -214*.
`CCc1ccc(NC(=O)Nc2cccs2)cc1` gave aSyn UTR act -169*.
`Cc1cc(=O)[nH]c(N/N=C/c2cc(C)n(CC(F)(F)F)c2C)n1` gave aSyn UTR act -89*.
COc1ccc(N(C)C2=NS(=O)(=O)c3ccccc32)cc1 was read as aSyn UTR act -70*.
For CC(C)c1[nH]nc2c1C(c1ccco1)C(C#N)=C(N)O2 (stereo not drawn) the results were aSyn UTR act -133*.
`CCOC(=O)c1ccc(NCc2nc3ccccc3n2C)cc1` gave aSyn UTR act -172*.
`COc1cc(NC(=O)N2CCNC2=O)cc(C(=O)Nc2cccc(C(F)(F)F)c2)c1` gave aSyn UTR act 68.
`Fc1cccc2sc(Nc3nc4cc5c(cc4s3)OCCO5)nc12` gave aSyn UTR act -78*.
`O=C(Nc1ccnc(=O)[nH]1)c1sc2ccccc2c1Cl` gave aSyn UTR act -111*.
For NC(=O)CSCc1nc2ccccc2s1 the results were aSyn UTR act -65*.
For CN1C(=O)C(O)(c2nnc(-c3ccccc3)o2)c2ccccc21 (stereo not drawn) the results were aSyn UTR act -96*.
Screening NNc1nc2c(-c3cccc(C(F)(F)F)c3)nnn2c2ccccc12 returned aSyn UTR act -71*.
For CN(C)c1ccc(/C=C/C(=O)c2ccccc2)cc1[N+](=O)[O-] the results were aSyn UTR act -195*.
For c1ccc2c(c1)[nH]c1c3ccccc3sc21 the results were aSyn UTR act -138*.
`Cc1ccccc1OCC(O)CNC1CCC(NCC(O)COc2ccccc2C)CC1` (stereo not drawn) gave aSyn UTR act 99.
For CC1CCCN(C(=O)CSc2nnc(-c3cccs3)o2)C1 (stereo not drawn) the results were aSyn UTR act -79*.
For CCOc1ccc(/C=N/Nc2ccccc2)cc1 the results were aSyn UTR act -75*.
O=c1c2ccccc2nnn1CSc1ccccc1F was read as aSyn UTR act -98*.
Screening Cc1cc(C)c(C(CC(=O)c2cccs2)C(C#N)C#N)c(C)c1 (stereo not drawn) returned aSyn UTR act -189*.
For COc1ccc(NC(=O)C(=O)N/N=C\c2ccc(CNC(=O)C(=O)Nc3ccc(C)c(C)c3)o2)c(OC)c1 the results were aSyn UTR act 88.
`COc1ccc(C(=O)c2cc([N+](=O)[O-])ccc2N2CCOCC2)cc1` gave aSyn UTR act 58.
For CC(=O)Nc1ccc(NC(=O)COc2ccc(Cl)cc2Cl)cc1 the results were aSyn UTR act -117*.
Screening CC(=O)Nc1ccc(S(=O)(=O)N(Cc2cccnc2)Cc2cc3ccc(C)cc3[nH]c2=O)cc1 returned aSyn UTR act 60.
Screening O=C(OCCC1Oc2cccnc2NC1=O)c1ccc([N+](=O)[O-])cc1 (stereo not drawn) returned aSyn UTR act 34.
CC1CCc2c(sc(/N=C/N(C)C)c2C#N)C1 (stereo not drawn) was read as aSyn UTR act -80*.
COc1ccc(-c2nc(-c3ccc(O)cc3O)cs2)cc1OC was read as aSyn UTR act -94*.
CCc1ccc(N(C(=O)c2csnn2)C(C(=O)NC(C)(C)CC)c2ccccn2)cc1 (stereo not drawn) was read as aSyn UTR act -69*.
For CC(C)Nc1nnc(SCC(=O)Nc2ccc3c(c2)C(=O)c2ccccc2C3=O)s1 the results were aSyn UTR act -184*.
COc1ccccc1C(=O)N=c1sc2c(C)ccc(OC)c2n1C was read as aSyn UTR act -80*.
Screening COC(=O)c1cc(Br)ccc1-c1ccc(/C=N/n2nnnc2N)o1 returned aSyn UTR act 55.
Screening Cc1ccc(CNC(=O)Nc2ccccc2)cc1 returned aSyn UTR act -187*.
Screening O=C(Nc1nc(-c2cccs2)cs1)c1ccc(Cl)s1 returned aSyn UTR act -146*.
Screening Cc1cccc(-c2nnc(SCc3ccccc3)o2)c1 returned aSyn UTR act -102*.
